# PubChem BioAssay
# Unmarked numbers belong to inactive results. For part of these data: Entries with a potency or affinity are not part of this list. The list shows a part of the results. Active and inactive are the calls of the source.
# How the values were obtained:
# [1] = molecular target: Inward rectifier potassium channel 2 (Mus musculus) (UniProt P35561); test: mouse Kir2.1 channel blockers, retest, confirmation, cell-based, FluxOR thallium flux, duplicate (AID 2032;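 active means Primary-screen hit whose thallium flux fell at least 3 control SD below untreated wells in both duplicates, with normal baseline fluorescence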); details: Kir2.1-expressing cells, FluxOR thallium flux fluorescence, at 10 µM; active compounds read low
# [2] = nonspecific thallium flux effects in parental HEK293 cells, confirmation, counter-screen for Kir2.1 inhibitor project, cell-based, FluxOR thallium flux, duplicate, single concentration (AID 2105); details: FluxOR thallium flux fluorescence, at 10 µM; 0% = unstimulated blank wells
# [3] = test system: TRPC4 beta (transient receptor potential cation channel C4), mouse; test: activators of mouse TRPC4 channel, confirmation, cell-based, Fluo4 calcium, HEK293 TRPC4beta/mu-opioid, duplicates, 10 µM (AID 2426;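 active means fluorescence ratio normalized to control raised more than 50% in primary screen plus both repeat runs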;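 further: percent rise of integrated ratio over buffer wells lacking compound which define 0%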); details: Fluo4 calcium fluorescence, at 10 µM; active compounds read high
# [4] = test system: transient receptor potential cation channel C4 beta (TRPC4), mouse; test: activators of mouse TRPC4 channel, confirmation, cell-based, second round, Fluo4, HEK293 TRPC4beta/mu-opioid, 1 µM (AID 2461;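 active means primary screen active and over 50% activation in each of two duplicate runs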); details: Fluo4 calcium fluorescence, at 1 µM; active compounds read high
# [5] = test system: TRPC4 (transient receptor potential cation channel C4 beta), mouse; test: positive allosteric modulators of mouse TRPC4, confirmation, cell-based, second round, Fluo-4, HEK293 TRPC4beta/mu-opioid, 1 µM (AID 2554;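 active means primary screen hit whose fluorescence ratio, in both repeats, exceeds the weak agonist control mean by 3 SD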); details: DAMGO EC20, Fluo-4 calcium flux, at 1 µM; active compounds read high
# [6] = test system: TRPC4 beta (transient receptor potential cation channel C4), mouse; test: positive allosteric modulators of mouse TRPC4, confirmation, cell-based, Fluo-4, HEK293 TRPC4beta/mu-opioid (AID 2555;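 active means primary screen hit whose calcium fluorescence ratio, in both repeats, exceeds the weak agonist control mean by 3 SD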); details: DAMGO EC20, Fluo-4 calcium flux, at 10 µM; active compounds read high
# [7] = molecular target: Short transient receptor potential channel 4 (Mus musculus) (UniProt Q9QUQ5); test: inhibitors of mouse TRPC4 channel, confirmation, cell-based, Fluo4, HEK293 TRPC4beta/mu-opioid (AID 2636;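 active means calcium signal cut by more than 3 SD below the full-agonist control yet still positive, in both repeats and the earlier primary screen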); details: DAMGO, Fluo4 calcium flux, at 10 µM; active compounds read high
# [8] = molecular target: Short transient receptor potential channel 4 (Mus musculus) (UniProt Q9QUQ5); test: inhibitors of mouse TRPC4 channel, confirmation, cell-based, second round, Fluo4, HEK293 TRPC4beta/mu-opioid, 1 µM (AID 2637;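 active means calcium signal ratio cut to more than 3 SD under the fully stimulated control mean yet still positive, in both repeats and the primary screen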); details: Fluo4 calcium flux, DAMGO, at 1 µM; active compounds read high
# [9] = molecular target: Short transient receptor potential channel 4 (Mus musculus) (UniProt Q9QUQ5); test: mouse TRPC4 channel activators, dose response, cell-based, HEK293 TRPC4/mu-opioid, Fluo-4 calcium (AID 434937;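 active means primary screen activator hit with a dose response curve and TRPC4 channel activation at any tested dose; inactive means no activation, no dose response, or not a primary hit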)
# [10] = molecular target: Short transient receptor potential channel 4 (Mus musculus) (UniProt Q9QUQ5); test: TRPC4 positive allosteric modulators, dose response, cell-based, HEK293 TRPC4/mu-opioid, Fluo-4 calcium, EC20 DAMGO (AID 434941;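 active means earlier screen potentiator hit that boosts the TRPC4 ion channel at some dose, with a dose response; inactive means no potentiation, no dose response, or not a prior hit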;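 further: calcium entry triggered by an EC20 dose of DAMGO at the co-expressed mu-opioid receptor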)
# [11] = molecular target: Short transient receptor potential channel 4 (Mus musculus) (UniProt Q9QUQ5); test: mouse TRPC4 channel inhibitors, dose response, cell-based, HEK293 TRPC4/mu-opioid, Fluo-4 calcium (AID 434942;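 active means primary screen inhibitor hit that blocks the TRPC4 channel at some tested dose, yielding a dose curve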)
# [12] = molecular target: Short transient receptor potential channel 6 (Mus musculus) (UniProt Q61143); test: inhibition of mouse TRPC6 channel, confirmation, selectivity assay for TRPC4 inhibitor project, cell-based, HEK293, membrane potential dye, duplicate (AID 434948;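 active means active in primary screen and both duplicates, each dropping signal beyond three positive-control SD with fluorescence still positive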); details: HEK293 TRPC6, membrane potential dye fluorescence, at 10 µM, stimulated with maximal-effect acetylcholine; active compounds read high
# [13] = molecular target: Short transient receptor potential channel 6 (Mus musculus) (UniProt Q61143); test: activation of mouse TRPC6 channel, confirmation, selectivity assay for TRPC4 activator project, cell-based, HEK293, membrane potential dye, duplicate (AID 434950;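 active means membrane potential signal rise above negative control mean plus 3 SD in both duplicates, also active in the earlier TRPC4 screen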); details: HEK293 TRPC6, membrane potential fluorescence, at 10 µM; active compounds read high
# [14] = molecular target: Short transient receptor potential channel 6 (Mus musculus) (UniProt Q61143); test: TRPC6 potentiation by TRPC4 potentiator hits, confirmation, selectivity assay for TRPC4 potentiator project, HEK293 cells, membrane potential dye, duplicate (AID 434952;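 active means compound raising the membrane signal above positive-control mean plus 3 SD in both repeats, and a primary screen hit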); details: HEK293 TRPC6, membrane potential dye fluorescence, at 10 µM, maximal acetylcholine added after compound; active compounds read high
# [15] = molecular target: Short transient receptor potential channel 4 (Mus musculus) (UniProt Q9QUQ5); test: calcium flux activators in TRPC4/5HT1a cells, counter-screen for TRPC4 activator project, cell-based, second counter screen, HEK293 TRPC4/5HT1a, Fluo-4 (AID 434977;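 active means calcium signal rise above buffer-control mean plus 5 SD in both duplicates, and also a hit in the primary screen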;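 further: plate controls were assay buffer for no effect and maximal serotonin response for full effect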); details: Fluo-4 calcium flux, at 10 µM; active compounds read high
# [16] = calcium flux inhibitors in TRPC4/5HT1a cells, confirmation, counter-screen for TRPC4 inhibitor project, cell-based, second counter screen, HEK293 TRPC4/5HT1a, Fluo-4 (AID 434978;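 active means primary screen active whose calcium signal fell more than 3 SD beyond the full-serotonin control mean in both duplicate plates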;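 further: serotonin given first at submaximal then at maximal dose after compound preincubation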); details: Fluo-4 calcium flux, at 10 µM, serotonin added to trigger calcium flux; active compounds read high
# [17] = test system: TRPC4 (mouse), co-expressed with 5HT1a in HEK293; test: calcium flux potentiators in TRPC4/5HT1a cells, confirmation, counter-screen for TRPC4 potentiator project, cell-based, second counter screen, HEK293 TRPC4/5HT1a, Fluo-4 (AID 434979;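 active means signal rise over 3 SD above mean of control wells given weak agonist, in both repeats and first screen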); details: Fluo-4 calcium flux, at 10 µM, serotonin added at its EC20 dose; active compounds read high
# [18] = calcium flux activation in mu-opioid HEK293 cells, confirmation, counter-screen for TRPC4 activator project, cell-based, HEK293 mu-opioid receptor line (AID 449723;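 active means hit in primary screen, with calcium signal over 5 SD above buffer well mean in both duplicates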;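 further: counter screen cells carry the mu-opioid receptor alone and lack TRPC4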); details: Fluo-4 calcium fluorescence, at 10 µM; active compounds read high
# [19] = calcium flux enhancement in mu-opioid HEK293 cells, confirmation, counter-screen for TRPC4 allosteric potentiator project, cell-based, HEK293 mu-opioid receptor line (AID 449724;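 active means calcium signal rise more than 3 SD above the low-dose agonist control mean, in both duplicate plates and the primary screen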); details: Fluo-4 calcium flux, at 10 µM, compound added before EC20 DAMGO stimulus; active compounds read high
# [20] = molecular target: Potassium voltage-gated channel subfamily KQT member 1 (Homo sapiens) (UniProt P51787); test: KCNQ1 potassium channel inhibitors, confirmation, cell-based, Tl flux, duplicate (AID 588353;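 active means primary screen active, with duplicate mean exceeding buffer control mean plus 3 SD of buffer wells, cut at about 28% in these data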;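 further: 0% = buffer control ratio and 100% = XE991 inhibitor control ratio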); details: KCNQ1 cell line, FluxOR thallium flux fluorescence; at 10 µM; active compounds read high
# [21] = thallium flux effects in parental CHO cells, counter-screen for KCNQ1 inhibitor project, cell-based, Tl flux (AID 588366;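 active means mean of duplicate thallium-flux fluorescence ratios in parental host cells more than 5 SD below the buffer control mean, cut at about 0.38 in these data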;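 further: ratio is peak minus minimum fluorescence divided by baseline fluorescence; actives read low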); details: parental CHO-K1, FluxOR thallium flux fluorescence ratio; at 10 µM; active compounds read low; zero means no signal rise above baseline
# [22] = molecular target: Potassium voltage-gated channel subfamily KQT member 2 (Rattus norvegicus) (UniProt O88943); test: KCNQ2 channel inhibition, selectivity assay for KCNQ1 inhibitor project, cell-based (AID 651746;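 active means mean percent inhibition of the KCNQ2 thallium signal more than 5 SD above the buffer-only control wells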;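 on inhibition: 0% = buffer control wells and 100% = XE-991 inhibitor control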); details: KCNQ2 cells, FluxOR thallium flux fluorescence, at 10 µM; active compounds read high
# [23] = molecular target: Potassium voltage-gated channel subfamily E member 1 (Homo sapiens) + Potassium voltage-gated channel subfamily KQT member 1 (Homo sapiens) (UniProt P15382+P51787); test: KCNQ1/KCNE1 channel inhibition, selectivity assay for KCNQ1 inhibitor project, CHO-K1 cells, thallium flux, FluxOR (AID 652147;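 active means mean percent inhibition of duplicate wells above the buffer-only control mean plus 3 SD of those controls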); details: FluxOR thallium flux fluorescence, at 10 µM
# [24] = nonspecific thallium flux increase in parental CHO-K1, confirmation, counter-screen for KCNQ2 potentiator project, cell-based, FluxOR thallium flux, duplicate (AID 2282;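 active means signal rise of at least 3 SD above the untreated control mean, in both duplicate wells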;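 further: counter screen of KCNQ2 potentiator hits so any rise reflects channel-independent effects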); details: parental CHO-K1 cells, FluxOR thallium flux fluorescence; at 10 µM; active compounds read high; zero = vehicle mean+3SD, 100% = vehicle-minus-blank window
# [25] = molecular target: Potassium voltage-gated channel subfamily KQT member 1 (Homo sapiens) (UniProt P51787); test: human KCNQ1 channel potentiation off-target, confirmation, selectivity assay for KCNQ2 potentiator project, cell-based, CHO, FluxOR thallium flux (AID 2283;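 active means fluorescence ratio rise of at least 3 SD of vehicle wells above their mean, in both replicate wells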;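 further: 0% = vehicle mean plus 3 SD and 100% = vehicle minus unstimulated blank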); details: CHO KCNQ1 stable, FluxOR thallium flux fluorescence; at 10 µM; active compounds read high; beyond 3SD, as % of vehicle-control signal
# [26] = molecular target: Potassium voltage-gated channel subfamily KQT member 2 (Rattus norvegicus) (UniProt O88943); test: rat KCNQ2 channel potentiators, confirmation, cell-based, CHO, FluxOR thallium flux, duplicate (AID 2287;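 active means fluorescence ratio rising 3 SD or more over the vehicle control mean in both replicates, plus primary screen hit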;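 further: peak minus minimum thallium fluorescence divided by baseline after K/Tl stimulus; 0% = vehicle mean plus 3 SD and 100% = vehicle minus unstimulated blank difference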); details: CHO-KCNQ2 cells, FluxOR thallium flux fluorescence; at 10 µM; active compounds read high
# [27] = molecular target: Inward rectifier potassium channel 2 (Mus musculus) (UniProt P35561); test: PubChem AID 2345; details: HEK293 Kir2.1, FluxOR thallium flux fluorescence; at 10 µM; active compounds read high;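 further: 0% = vehicle mean plus 3 SD and 100% = vehicle minus no-stimulus blank window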
# [28] = molecular target: Potassium voltage-gated channel subfamily KQT member 2 (Rattus norvegicus) (UniProt O88943); test: potentiators of retigabine-insensitive KCNQ2 W236L, mechanism study for KCNQ2 potentiator project, cell-based, rat KCNQ2 W236L, CHO, automated patch clamp (AID 2558;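 active means current increase at least 3 SD of the untreated controls above them in both duplicate recordings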); details: at 25 µM; outcome: automated patch clamp current
# [29] = molecular target: Potassium voltage-gated channel subfamily KQT member 1 (Homo sapiens) (UniProt P51787); test: KCNQ1 channel inhibitors, confirmation, orthogonal assay, cell-based, automated electrophysiology (AID 624120;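 active means KCNQ1 current drop exceeding 3 SD of negative control wells, seen in both duplicate runs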); details: KCNQ1-CHO cells, automated patch clamp current; at 10 µM
# Short transient receptor potential channel 4 (Mus musculus), sequence (Q9QUQ5 whole entry, looked up): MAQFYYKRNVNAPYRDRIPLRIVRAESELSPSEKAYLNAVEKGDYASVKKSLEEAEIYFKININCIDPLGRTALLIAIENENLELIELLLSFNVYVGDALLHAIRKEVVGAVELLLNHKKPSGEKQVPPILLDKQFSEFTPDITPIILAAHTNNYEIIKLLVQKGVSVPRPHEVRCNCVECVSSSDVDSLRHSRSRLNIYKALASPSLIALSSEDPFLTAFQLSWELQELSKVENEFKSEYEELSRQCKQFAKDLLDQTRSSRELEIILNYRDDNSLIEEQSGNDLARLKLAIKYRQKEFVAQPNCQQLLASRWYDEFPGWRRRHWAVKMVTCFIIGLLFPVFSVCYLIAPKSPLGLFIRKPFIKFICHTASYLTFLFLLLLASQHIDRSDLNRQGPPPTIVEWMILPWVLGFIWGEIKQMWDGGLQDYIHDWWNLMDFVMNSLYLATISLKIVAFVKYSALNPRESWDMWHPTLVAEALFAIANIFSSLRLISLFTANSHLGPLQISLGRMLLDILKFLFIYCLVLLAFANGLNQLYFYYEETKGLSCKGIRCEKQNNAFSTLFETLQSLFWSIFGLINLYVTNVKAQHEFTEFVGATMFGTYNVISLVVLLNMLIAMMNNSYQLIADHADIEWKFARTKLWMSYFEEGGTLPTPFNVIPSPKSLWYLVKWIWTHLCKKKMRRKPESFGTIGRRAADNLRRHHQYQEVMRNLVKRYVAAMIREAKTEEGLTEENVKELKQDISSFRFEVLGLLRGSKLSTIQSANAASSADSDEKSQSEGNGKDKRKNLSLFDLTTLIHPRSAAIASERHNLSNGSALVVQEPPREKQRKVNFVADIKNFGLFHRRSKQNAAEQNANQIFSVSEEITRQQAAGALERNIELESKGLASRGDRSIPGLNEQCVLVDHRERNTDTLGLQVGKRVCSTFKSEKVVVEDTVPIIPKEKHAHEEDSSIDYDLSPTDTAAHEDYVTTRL
# Potassium voltage-gated channel subfamily KQT member 1 (Homo sapiens), sequence (P51787 whole entry, looked up): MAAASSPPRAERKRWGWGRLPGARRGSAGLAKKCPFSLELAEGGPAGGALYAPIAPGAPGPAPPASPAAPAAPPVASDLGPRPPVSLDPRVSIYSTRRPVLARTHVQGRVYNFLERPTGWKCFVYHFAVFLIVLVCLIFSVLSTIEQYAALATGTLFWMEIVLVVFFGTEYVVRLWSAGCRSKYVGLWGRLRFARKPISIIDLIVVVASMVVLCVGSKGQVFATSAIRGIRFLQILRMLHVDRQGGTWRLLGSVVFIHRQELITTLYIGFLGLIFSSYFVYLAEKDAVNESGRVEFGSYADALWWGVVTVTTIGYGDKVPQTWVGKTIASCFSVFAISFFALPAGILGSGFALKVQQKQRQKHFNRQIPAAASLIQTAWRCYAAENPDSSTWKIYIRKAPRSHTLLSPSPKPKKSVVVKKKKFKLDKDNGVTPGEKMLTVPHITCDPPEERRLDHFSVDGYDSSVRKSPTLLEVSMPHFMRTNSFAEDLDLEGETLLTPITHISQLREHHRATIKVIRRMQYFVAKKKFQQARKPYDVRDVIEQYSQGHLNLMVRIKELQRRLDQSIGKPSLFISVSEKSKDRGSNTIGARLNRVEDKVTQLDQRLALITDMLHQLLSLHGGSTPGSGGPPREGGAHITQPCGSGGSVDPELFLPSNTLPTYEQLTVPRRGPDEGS
# Inward rectifier potassium channel 2 (Mus musculus), sequence (P35561 whole entry, looked up): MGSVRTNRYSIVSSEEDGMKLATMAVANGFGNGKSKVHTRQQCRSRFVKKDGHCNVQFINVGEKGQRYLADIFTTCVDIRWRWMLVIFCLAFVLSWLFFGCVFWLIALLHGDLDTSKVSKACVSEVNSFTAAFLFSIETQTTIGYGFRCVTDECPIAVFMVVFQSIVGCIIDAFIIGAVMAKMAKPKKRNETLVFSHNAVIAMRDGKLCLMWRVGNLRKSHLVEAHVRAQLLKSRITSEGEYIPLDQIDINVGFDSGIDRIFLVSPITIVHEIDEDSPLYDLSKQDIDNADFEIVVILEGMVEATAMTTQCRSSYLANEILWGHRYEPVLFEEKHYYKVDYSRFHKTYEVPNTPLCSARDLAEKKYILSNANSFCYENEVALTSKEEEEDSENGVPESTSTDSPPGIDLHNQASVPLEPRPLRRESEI
# Short transient receptor potential channel 6 (Mus musculus), sequence (Q61143 whole entry, looked up): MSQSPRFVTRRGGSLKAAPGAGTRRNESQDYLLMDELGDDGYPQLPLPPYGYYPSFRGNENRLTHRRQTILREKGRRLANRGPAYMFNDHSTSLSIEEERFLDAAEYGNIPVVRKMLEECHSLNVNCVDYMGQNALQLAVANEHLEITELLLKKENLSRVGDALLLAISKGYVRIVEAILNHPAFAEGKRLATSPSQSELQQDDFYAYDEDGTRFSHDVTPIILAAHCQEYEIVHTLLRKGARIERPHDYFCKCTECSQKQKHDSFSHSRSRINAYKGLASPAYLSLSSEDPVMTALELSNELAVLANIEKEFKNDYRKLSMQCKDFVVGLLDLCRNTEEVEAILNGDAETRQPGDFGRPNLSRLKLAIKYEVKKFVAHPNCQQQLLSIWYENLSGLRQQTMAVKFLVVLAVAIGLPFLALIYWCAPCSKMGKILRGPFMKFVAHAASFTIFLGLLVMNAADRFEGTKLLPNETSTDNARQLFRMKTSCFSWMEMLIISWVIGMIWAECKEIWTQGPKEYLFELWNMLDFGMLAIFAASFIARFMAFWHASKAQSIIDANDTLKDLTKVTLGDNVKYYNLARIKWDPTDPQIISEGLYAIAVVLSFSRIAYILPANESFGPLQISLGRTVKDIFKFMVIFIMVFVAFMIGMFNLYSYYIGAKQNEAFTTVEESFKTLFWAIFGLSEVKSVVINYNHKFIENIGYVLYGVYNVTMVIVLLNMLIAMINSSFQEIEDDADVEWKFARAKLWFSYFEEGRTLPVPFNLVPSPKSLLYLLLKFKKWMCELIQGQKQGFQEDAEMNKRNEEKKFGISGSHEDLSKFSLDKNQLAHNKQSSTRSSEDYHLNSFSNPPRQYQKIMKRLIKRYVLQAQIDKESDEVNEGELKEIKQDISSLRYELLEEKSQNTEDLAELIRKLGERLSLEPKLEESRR
# Potassium voltage-gated channel subfamily E member 1 (Homo sapiens) + Potassium voltage-gated channel subfamily KQT member 1 (Homo sapiens), sequence (P51787 whole entry, looked up): as the sequence (P51787 whole entry, looked up) above
structure (smiles),measurement,setting,value
CCc1ccc(-c2nn(-c3ccccc3)cc2CSC(=N)N)cc1,"Tl flux remaining, % of negative control (active compounds read low)",[1],33.5% (active)
same,outcome,[2],inactive
same,activation,[3],125% (active)
same,outcome,[4],inactive
same,outcome,[5],inactive
same,outcome,[6],inactive
same,outcome,[7],inactive
same,outcome,[8],inactive
same,outcome,[9],inactive
same,outcome,[10],inactive
same,outcome,[11],inactive
same,outcome,[12],inactive
same,outcome,[13],inactive
same,outcome,[14],inactive
same,activation,[15],43.7% (active)
same,outcome,[16],inactive
same,outcome,[17],inactive
same,activation,[18],24.4% (active)
same,outcome,[19],inactive
same,inhibition,[20],126% (active)
same,fluorescence ratio (Tl flux),[21],0.302 (active)
same,inhibition,[22],114% (active)
same,outcome,[23],inactive
COc1cccc(NC(=O)C2C(c3ccccc3)C2(Cl)Cl)c1 (configuration not stated),outcome,[1],inactive
same,outcome,[2],inactive
same,activity increase over 3SD of controls,[24],-15.2%
same,activation over 3SD threshold,[25],4.2% (active)
same,"potentiation, less the hit threshold",[26],7% (active)
same,activity over 3SD threshold,[27],-29.8%
same,outcome,[28],inactive
S=C(NCc1ccc(Cl)cc1)NC12CC3CC(CC(C3)C1)C2,outcome,[1],inactive
same,outcome,[2],inactive
same,activity increase over 3SD of controls,[24],46.3% (active)
same,activation over 3SD threshold,[25],-0.2%
same,"potentiation, less the hit threshold",[26],9% (active)
same,activity over 3SD threshold,[27],-9.25%
same,outcome,[28],inactive
same,inhibition,[20],143% (active)
same,fluorescence ratio (Tl flux),[21],0.521
same,outcome,[29],active
same,outcome,[22],inactive
same,outcome,[23],inactive
